Hits are enriched below; roughly 5.7% of the tested compounds scored in any of these assays.
HT1080 IDH1KD tx: toxicity to HT-1080 IDH1 knockdown cells (counter line). HT-1080 IDH1 knockdown viability, ATP luminescence, 48 h. Potency, µM (titrated, usually from 46.1 µM), for inactives: at the top dose activity, negative = toxicity, actives largely listed as cytotoxic. 2% of 360,000 active;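 also: 0% = DMSO wells and -100% = cell-free medium wells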
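In this qHTS, HT-1080 cells depleted of IDH1 are exposed for 48 h at 37 °C to compound titrations. Toxicity is scored from CellTiter-Glo luminescence, with DMSO as full viability and medium alone as none.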
KB-3-1 tox: kills parental KB-3-1 adenocarcinoma cells; AID 1347075; KB-3-1 viability, CellTiter-Glo ATP luminescence, 72 h; Potency, µM (titrated, usually from 46.1 µM), most hits filed as cytotoxic; 1.4% of 400,000 active; also: nearly all actives have a fitted effect of over 60% in size
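Here the drug-naive KB-3-1 line serves as comparator for MDR sub-line selectivity; cells received compound titrations, 72 h at 37 °C, then CellTiter-Glo readout.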
KB-V1 cytotox: KB-V1 MDR subline cytotoxicity; Potency, µM (top dose mostly 46.1 µM), most hits filed as cytotoxic; AID 1347076; KB-V1 MDR cells viability, CellTiter-Glo, 72 h; 3.4% of 400,000 active; also: nearly all actives have a fitted effect of over 60% in size
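Drug-selected KB-V1 cells, grown in DMEM lacking phenol red with 10% FBS, receive compound titrations; after three days at 37 degrees C, surviving cell ATP is quantified by CellTiter-Glo luminescence and responses normalized and curve-fitted.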
HT1080-NT tox: kills 2HG-producing HT-1080-NT fibrosarcoma cells; HT-1080-NT fibrosarcoma viability, CellTiter-Glo ATP luminescence, 48 h; Potency, µM (series often up to 46.1 µM), for inactives: at the top dose activity, negative = less viability, most hits filed as cytotoxic; 1.6% of 360,000 active; AID 686970;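 also: NT is the 2HG producing partner of a matched IDH1 knockdown line; 0% = DMSO-treated cells and -100% = media-only wells without cells; nearly all actives have a fitted effect of over 55% in size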
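HT-1080-NT; 750 cells/well; 5% FBS RPMI; 48 h compound, 37 degrees C; CellTiter-Glo luminescence; curve fitting and curve-class assignment.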
Starred values were filed as active, the others as inactive; i = inactive; ? = inconclusive; / = no result given. Calls follow the shape of the dose curve; as a rule, active = well fitted curve in the direction sought with a large enough effect; inconclusive = small, poorly fitted or top-dose-only effect, or another doubt; inactive = no such curve, though single readings can be large; an effect the other way counts as inactive or inconclusive. Unless noted, % is scaled to controls: 0 for no effect and ±100 for the full control effect; potency is read from the fitted curve at half-maximal effect.

SMILES	HT1080 IDH1KD tx	KB-3-1 tox	KB-V1 cytotox	HT1080-NT tox
O=C(CSc1nnc(CN2CCOCC2)n1-c1ccc(Cl)cc1)Nc1ccc2c(c1)OCO2	-0.8%	i	10.3µM*	-24.3%
CCOC(=O)/C=c1\s/c(=C\c2ccc3c(c2)OCCO3)c(=O)n1CC(=O)NCC1CCCO1 (configuration not stated)	8.6%	i	i	1.7%
Cc1ccc(S(=O)(=O)/N=C2\C=C(Nc3ccc(O)cc3)C(=O)c3ccccc32)cc1	23.1µM*	4.11µM*	?	18.4µM*
O=c1c(Cl)c(Cl)cnn1-c1ccccc1	4.61µM*	18.4µM*	i	4.11µM*
CC(C)C(=O)NC(c1ccccc1)c1cc([N+](=O)[O-])c2cccnc2c1O (configuration not stated)	16.4µM*	?	?	?
CC(C)c1nc2sc3c(N4CCCCC4)ncnc3c2c2c1CCCC2	/	i	i	/
COc1ccc(C(=O)NCCn2cc(SCC(=O)NCCc3ccc(OC)c(OC)c3)c3ccccc32)cc1	/	i	i	/
CCOC(=O)c1c(NC(=O)c2ccc(OC)cc2)sc2c1CCCCC2	/	i	i	/
CCCOc1ccc(OCCNC2CCCC2)cc1	0.1%	i	23.1µM*	-2.5%
O=C(CSc1nnc(CCc2ccccc2)n1-c1ccc(Cl)cc1)c1ccccc1	2.8%	i	?	4.3%
CC[C@H](C)C1OC(=O)[C@@H](C)[C@@H](CC)NC(=O)[C@H](C)N(C)C(=O)C(C)(C)C(=O)C(C)NC(=O)[C@H](Cc2ccc(OC)cc2)N(C)C(=O)[C@H](C(C)C)N(C)C(=O)CNC(=O)[C@H](CC(C)C)N(C)C(=O)CNC1=O (some centres not stated)	0.184µM*	0.206µM*	i	0.259µM*
Cc1cc(=O)n(Cc2ccc(F)cc2Cl)c2c1c(C)nn2C	/	i	?	/
CC(=O)Nc1cccc(-c2ccnc3c2CC(C(=O)Nc2ccc(F)c(Cl)c2)O3)c1 (configuration not stated)	?	i	i	?
COC(=O)Cn1c(C2CC(=O)N(c3c(C)cccc3C)C2)nc2ccccc21 (configuration not stated)	/	i	i	/
CCOC(=O)N1CCC(n2c(SCC(=O)NCCC3=CCCCC3)nc3ccccc3c2=O)CC1	?	?	8.2µM*	?
COc1cccc(CN(C)CC(=O)NC(=O)NCc2ccccc2)c1	-1.5%	i	20.6µM*	-0.5%
CCCN(CC(=O)Nc1ccccc1C)C(=O)c1ccc(-c2ccccc2)cc1	6.4%	i	i	-0.1%
CCOC(=O)Cn1c(=O)n(-c2ccccc2OC)c2nc(-c3ccccc3C)nc(C(N)=O)c21	/	i	i	/
Oc1ccc(N=Nc2c(O)ccc3ccccc23)cc1	?	i	?	11.2µM*
O=C1C=C(Nc2ccccc2)c2ccccc2C1=O	5.17µM*	5.8µM*	?	?
COCCn1c(=S)[nH]c2cc(C(=O)N3CCN(c4ccccc4OC)CC3)ccc2c1=O	2.5%	i	14.6µM*	-5.6%
CCn1c2ccccc2c2cc(CNCCCN3CCOCC3)ccc21	20.6µM*	i	i	?
COc1ccc(N2CCN(C(=O)c3cn(C4CCCCC4)c(=O)c4c3c3ccccc3n4C)CC2)cc1	/	i	i	/
CCn1c(CN2CCN(c3cccc(Cl)c3)CC2)nc2c1c(=O)[nH]c(=O)n2C	/	i	i	/
O=C(C1CCCN(S(=O)(=O)c2cccc3nsnc23)C1)N1CCN(c2cccc(Cl)c2)CC1 (configuration not stated)	/	i	?	/
SMILES	HT1080 IDH1KD tx	KB-3-1 tox	KB-V1 cytotox	HT1080-NT tox
Cc1ccc(N(CC(O)Cn2c3ccccc3c3ccccc32)S(C)(=O)=O)c(C)c1 (configuration not stated)	?	23.1µM*	13µM*	17.8µM*
COC(=O)c1ccc(Oc2nc(Nc3ccccc3)nc(N(C)C)n2)cc1	4.6%	i	14.6µM*	-1.3%
CC(=O)Nc1cccc(Nc2nc3ccccc3n3c(C)nnc23)c1	/	i	i	/
COc1ccc(CNC(=O)c2cc3ccccc3o2)cc1OC	-17.6%	i	8.2µM*	-8.8%
CN(c1ccccc1)c1nc(C#N)nc(N2CCOCC2)n1	/	i	?	/
CN1CCN(c2ccccc2NC(=O)c2ccc(-c3ccc(Cl)c(Cl)c3)o2)CC1	-1.6%	i	i	-3.6%
COc1cccc(OCC(Cn2cnc3ccccc32)OC(C)=O)c1 (configuration not stated)	5.3%	i	16.4µM*	7.0%
Cc1ccc(NC(=S)NNC(=O)c2nnn(-c3ccccc3)c2C)cc1	-4.2%	i	20.6µM*	-13.3%
CCc1nc2ccc(C(=O)NCc3ccc(OC)c(OC)c3)cc2nc1CC	/	i	i	/
CCOC(=O)c1noc2ncnc(N3CCC(C)CC3)c12	/	i	i	/
CCCc1c(NC(=O)Nc2ccc(F)cc2)cnn1-c1ccc(Cl)cc1	-20.3%	9.2µM*	?	-28.5%
CC(C)Oc1ccc(CN2CCC2(C)C(=O)NCc2cccc3ccccc23)cc1 (configuration not stated)	?	?	?	18.4µM*
CCOC(=O)C1=C(C)NC2=C(C(=O)C(C(=O)OCC)C(c3ccco3)C2)C1c1ccccc1C (configuration not stated)	/	i	i	/
Cc1c(C(=O)N/N=C/c2ccc(Cl)cc2)[nH]c2ccc(Cl)cc12	3.26µM*	1.03µM*	?	5.8µM*
CCOC(=O)c1ccc(NC(=O)c2cnn(-c3ccc(C)cc3C)c2C2CCN(C(=O)OC(C)(C)C)CC2)cc1	/	i	i	/
O=C1CCCC2=C1C1(CCCC1)N=C(Nc1nc3cc(Br)ccc3o1)N2	/	i	i	/
CC[N+](C)(C)c1ccc(/C=C/c2ccc3ccccc3n2)cc1	/	2.91µM*	i	/
O=C(c1cccc(F)c1)N1CCN(c2cccc(Cl)c2)CC1	14.6µM*	20.6µM*	11.6µM*	?
Cc1ccc(-c2cc(C(=O)NCCc3ccccc3)c3ccccc3n2)cc1C	/	i	i	/
COC(=O)[C@@]1(Cc2ccc(F)cc2)[C@H]2c3cc(C(=O)N(C)C)n(Cc4ccsc4Br)c3C[C@H]2CN1C(=O)c1ccccc1	?	?	20.6µM*	?
Cc1nn(-c2cc(N3CCCCCC3)ccc2[N+](=O)[O-])c(=O)c2ccccc12	11.2%	i	3.66µM*	-0.5%
Cc1ccc(C)c(NC(=O)CSc2nc3c([nH]c4ccccc43)c(=O)n2-c2ccc(F)cc2)c1	/	i	i	/
COc1ccc(S(=O)(=O)N2CCN(Cc3ccc4c(c3)OCO4)CC2)cc1OC	/	i	i	/
COc1ccc(CCN(C)C(=S)NC(=O)c2ccc(F)cc2Cl)cc1OC	-0.7%	i	14.6µM*	3.7%
CC1(C)Cc2c(sc(NC(=O)c3ccco3)c2C#N)C(C)(C)N1	19.2%	i	18.4µM*	8.6%
Cc1cc(C)nc(NC(=NCCc2c[nH]c3ccccc23)NC(=O)Nc2ccc(Cl)cc2)n1	?	i	8.2µM*	-12.8%
